Reference: PubChem BioAssay (NCATS)
Inconclusive results are not listed. Calls of active or inactive are those of the source. Calls follow the shape of the dose curve; as a rule, active = well fitted curve in the direction sought with a large enough effect; inconclusive = small, poorly fitted or top-dose-only effect, or another doubt; inactive = no such curve, though single readings can be large; an effect the other way counts as inactive or inconclusive.

Assays:
[1] = qHTS of pediatric cancer cell lines to identify multiple opportunities for drug repurposing: Primary screen for SJ-GBM2 cells (AID 1347091);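 as to activity change, negative = cytotoxic: plate controls were DMSO neutral control for no effect and bortezomib for full effect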
In short: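 Cell viability, CellTiter-Glo luminescence; 500-1,000 cells/well, 8- or 11-point titration, 48 h compound exposure at 37 degrees C, 5% CO2. Controls: DMSO neutral, bortezomib 2.3 µM final as positive.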

[2] = qHTS of pediatric cancer cell lines to identify multiple opportunities for drug repurposing: Primary screen for A673 cells (AID 1347092); also: nearly all actives have a fitted effect of over 45% in size; as to activity change, negative = cytotoxic: % is scaled to controls: 0 for no effect and ±100 for the full control effect
In short: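 48 h compound exposure, A673, 500-1,000 cells/well, 37 degrees C/5% CO2. MIPE: 11-point, 0.78 nM-46 µM; NPC: 8-point, 0.59 nM-46 µM (final). Readout CellTiter-Glo luminescence after 15 min RT.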

[3] = qHTS of pediatric cancer cell lines to identify multiple opportunities for drug repurposing: Primary screen for SK-N-MC cells (AID 1347093);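 as to activity change, negative = cytotoxic: series mostly up to about 46 µM; plate controls were DMSO neutral control for no effect and bortezomib for full effect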
In short: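 Metabolically active cells were quantified by ATP-dependent luminescence (CellTiter-Glo, 15 min at room temperature) following 48 h treatment. Cells had been plated at 500-1,000 per well and settled for 5 h beforehand.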

[4] = qHTS of pediatric cancer cell lines to identify multiple opportunities for drug repurposing: Primary screen for BT-37 cells (AID 1347094);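 as to activity change, negative = cytotoxic: series mostly up to about 57 µM; plate controls were DMSO for no effect and bortezomib for full effect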
In short: (§1)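 Cells seeded at 500-1,000 cells/well in growth media, rested 5 hours at 37 degrees C, 5% CO2, then dosed; MIPE compounds at 11-point (from 0.78 nM) and NPC at 8-point (from 0.59 nM) final concentrations. Viability by CellTiter-Glo luminescence after 48 hours.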

[5] = qHTS of pediatric cancer cell lines to identify multiple opportunities for drug repurposing: Primary screen for NB-EBc1 cells (AID 1347095);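 as to activity change, negative = cytotoxic: plate controls were DMSO neutral control for no effect and bortezomib for full effect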
In short: as §1

[6] = qHTS of pediatric cancer cell lines to identify multiple opportunities for drug repurposing: Primary screen for U-2 OS cells (AID 1347096); also: nearly all actives have a fitted effect of over 50% in size;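 as to activity change, negative = cytotoxic: plate controls were DMSO wells for no effect and bortezomib positive control wells for full effect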
In short: (§2)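 Cells (500-1,000/well) rested 5 h, then received compounds for 48 h; metabolically active cells were measured by CellTiter-Glo luminescence. Final concentrations spanned up to 46 µM (MIPE, 11-point) or 0.59 nM-46 µM (NPC, 8-point) in primary screens, 11-point in follow-ups.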

[7] = qHTS of pediatric cancer cell lines to identify multiple opportunities for drug repurposing: Primary screen for Saos-2 cells (AID 1347097); also: nearly all actives have a fitted effect of over 40% in size; as to activity change, negative = cytotoxic: % is scaled to controls: 0 for no effect and ±100 for the full control effect
In short: as §1

[8] = qHTS of pediatric cancer cell lines to identify multiple opportunities for drug repurposing: Primary screen for SK-N-SH cells (AID 1347098); also: nearly all actives have a fitted effect of over 65% in size; as to activity change, negative = cytotoxic: % is scaled to controls: 0 for no effect and ±100 for the full control effect
In short: as §2

[9] = qHTS of pediatric cancer cell lines to identify multiple opportunities for drug repurposing: Primary screen for LAN-5 cells (AID 1347100);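 as to activity change, negative = cytotoxic: plate controls were DMSO neutral control for no effect and bortezomib positive control for full effect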
In short: as §2

[10] = qHTS of pediatric cancer cell lines to identify multiple opportunities for drug repurposing: Primary screen for NB1643 cells (AID 1347099); also: nearly all actives have a fitted effect of over 50% in size;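 as to activity change, negative = cytotoxic: plate controls were DMSO neutral control for no effect and bortezomib positive control for full effect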
In short: as §1
Potency is read from the fitted curve at half-maximal effect.

NC(=O)c1cn(Cc2c(F)cccc2F)nn1
inactive: Potency [1] | Potency [2] | Potency [3] | Potency [4] | Potency [5] | Potency [6] | Potency [7] | Potency [8] | Potency [9]

C[C@]12CCC(=O)C=C1CC[C@@H]1[C@@H]2CC[C@@]2(C)[C@H]1CC[C@]2(O)C(=O)CO
inactive: Potency [1] | Potency [2] | Potency [3] | Potency [4] | Potency [5] | Potency [6] | Potency [7] | Potency [8] | Potency [10] | Potency [9]

CSc1ccc(C(=O)c2[nH]c(=O)[nH]c2C)cc1
inactive: Potency [1] | Potency [2] | Potency [3] | Potency [4] | Potency [5] | Potency [6] | Potency [7] | Potency [8] | Potency [9]

COc1ccc([C@@H]2Sc3ccccc3N(CCN(C)C)C(=O)[C@@H]2OC(C)=O)cc1
inactive: Potency [1] | Potency [2] | Potency [3] | Potency [4] | Potency [5] | Potency [6] | Potency [7] | Potency [8] | Potency [10] | Potency [9]

COc1ccc(CCN(C)CCCC(C#N)(c2cc(OC)c(OC)c(OC)c2)C(C)C)cc1OC (stereo not given)
inactive: Potency [1] | Potency [2] | Potency [3] | Potency [4] | Potency [5] | Potency [6] | Potency [7] | Potency [8] | Potency [10] | Potency [9]

C[n+]1cc2c3c(ccc2c2ccc4cc5c(cc4c21)OCO5)OCO3
active: Potency [1] 1.16 µM | Potency [2] 1.16 µM | Potency [3] 1.3 µM | Potency [4] 2.13 µM | Potency [5] 1.03 µM | Potency [6] 2.91 µM | Potency [7] 4.11 µM | Potency [8] 1.5 µM | Potency [10] 1.16 µM | Potency [9] 1.16 µM

C=CCc1ccccc1OCC(O)CNC(C)C (stereo not given)
inactive: Potency [1] | Potency [2] | Potency [3] | Potency [4] | Potency [5] | Potency [6] | Potency [7] | Potency [8] | Potency [9]

CC[N+](C)(C)c1cccc(O)c1
inactive: Potency [1] | Potency [2] | Potency [3] | Potency [4] | Potency [5] | Potency [6] | Potency [7] | Potency [8] | Potency [10] | Potency [9]

NC/C=C/C(=O)O
inactive: Potency [1] | Potency [2] | Potency [3] | Potency [4] | Potency [5] | Potency [6] | Potency [7] | Potency [10] | Potency [9]

NS(=O)(=O)c1cc2c(cc1Cl)NC(C1CC3C=CC1C3)NS2(=O)=O (stereo not given)
inactive: Potency [1] | Potency [2] | Potency [3] | Potency [4] | Potency [5] | Potency [6] | Potency [7] | Potency [10] | Potency [9]

O=C(O)CCCCCCCC(=O)O
inactive: Potency [1] | Potency [2] | Potency [3] | Potency [4] | Potency [5] | Potency [6] | Potency [7] | Potency [10] | Potency [9]

CCCN(CCC)C(=O)C(CCC(=O)O)NC(=O)c1ccccc1 (stereo not given)
inactive: Potency [1] | Potency [2] | Potency [3] | Potency [4] | Potency [5] | Potency [6] | Potency [7] | Potency [10] | Potency [9]

Cc1ccc(=O)n(-c2ccccc2)c1
inactive: Potency [1] | Potency [2] | Potency [3] | Potency [4] | Potency [5] | Potency [6] | Potency [7] | Potency [10] | Potency [9]

CCCNC(C)C(=O)Nc1ccccc1C (stereo not given)
inactive: Potency [1] | Potency [2] | Potency [3] | Potency [4] | Potency [5] | Potency [6] | Potency [7] | Potency [8] | Potency [10] | Potency [9]

CN1CCN(CC(=O)N2c3ccccc3C(=O)Nc3cccnc32)CC1
inactive: activity change, negative = cytotoxic [1] 3.45% [at 4.84 µM] | activity change, negative = cytotoxic [2] 5.45% [at 4.84 µM] | activity change, negative = cytotoxic [3] -2.23% [at 4.84 µM] | activity change, negative = cytotoxic [4] 11.8% [at 6.03 µM] | activity change, negative = cytotoxic [5] 16.9% [at 4.84 µM] | activity change, negative = cytotoxic [6] 4.1% [at 4.84 µM] | activity change, negative = cytotoxic [7] -2.29% [at 4.84 µM] | activity change, negative = cytotoxic [8] 4.46% [at 6 µM] | activity change, negative = cytotoxic [10] 9.59% [at 4.84 µM] | activity change, negative = cytotoxic [9] 10.3% [at 4.84 µM]

CC(C)[N+](C)(CCOC(=O)C1c2ccccc2Oc2ccccc21)C(C)C
inactive: Potency [1] | Potency [2] | Potency [3] | Potency [4] | Potency [5] | Potency [6] | Potency [7] | Potency [8] | Potency [10] | Potency [9]

CCN1CCc2nc(N)oc2CC1
inactive: Potency [1] | Potency [2] | Potency [3] | Potency [4] | Potency [5] | Potency [6] | Potency [7] | Potency [8] | Potency [9]

Cc1scc2c1N(C(=O)CN1CCN(C)CC1)c1ccccc1NC2=O
inactive: Potency [1] | Potency [2] | Potency [3] | Potency [4] | Potency [5] | Potency [6] | Potency [7] | Potency [8] | Potency [9]

CCn1ccnc1CC1COc2ccccc2O1 (stereo not given)
inactive: Potency [1] | Potency [2] | Potency [3] | Potency [4] | Potency [5] | Potency [6] | Potency [7] | Potency [8] | Potency [10] | Potency [9]
